Mtb MenB inh – Mtb MenB enzyme inhibition. P9WNP5. MenB enzyme assay, absorbance read-out. inhibition, % (test concentration not listed). 100,000 tested, 0.43% active; in the data active = inhibition above about 21%, passing the limit was not always enough
Target sequence (P9WNP5 whole entry, looked up): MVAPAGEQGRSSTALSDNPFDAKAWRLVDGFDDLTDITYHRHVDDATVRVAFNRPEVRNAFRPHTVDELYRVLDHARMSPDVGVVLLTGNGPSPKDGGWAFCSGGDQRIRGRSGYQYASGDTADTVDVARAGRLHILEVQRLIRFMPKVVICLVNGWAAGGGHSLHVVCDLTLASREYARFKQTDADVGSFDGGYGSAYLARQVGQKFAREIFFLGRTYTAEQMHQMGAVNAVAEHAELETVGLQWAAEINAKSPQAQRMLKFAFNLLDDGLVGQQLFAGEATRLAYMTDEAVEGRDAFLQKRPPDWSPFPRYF
Mtb MbtI inh – MbtI salicylate synthase inhibition; 100,000 tested, 0.89% active; purified MbtI enzyme, fluorescence intensity read-out; inhibition, % (no concentration beside the values); AID 493033; in the data active = inhibition mostly above about 56%, no sharp cut-off; inactive = mostly below about 77%
Polio RdRp inh – inhibitors of poliovirus RNA polymerase binding and polymerization | P03300 | AID 588519 | % elongation, % (compound at 16.7 µg/mL) | poliovirus polymerase elongation, fluorescence polarization; stronger effect = lower value | 150,000 tested, 0.66% active; in the data active = % elongation below about 90%
Numbers stand for hits; 0 = inactive; - = no result given; + = active, no number. A selection: hits, their analogues and other compounds. The true share with any hit is near 1.4%.

SMILES | Mtb MenB inh | Mtb MbtI inh | Polio RdRp inh
O=C(CNc1ccccc1Cl)N/N=C1\CCCc2ccccc21 | 39 | 0 | 0
Cc1ccc(C2=NNC(c3cccs3)S2)cc1 (centres undefined) | 0 | - | 72
COC(=O)c1c(NC(=O)CCCOc2ccc(C(C)(C)C)cc2)sc2c1C(C(=O)OC)CC2 (centres undefined) | - | - | 62.0
CN1CCN(NC(=O)Cc2ccccc2Cl)CC1 | 0 | 0 | 0
CNS(=O)(=O)c1ccccc1C(=O)N/N=C/c1ccc(OC)c(OC)c1 | 0 | 0 | 0
O=C(Oc1cccc(Cl)c1Cl)c1ccncc1 | 0 | 0 | 4.0
Cc1ccc(NC(=O)CSC(=N)N)cc1 | 0 | 0 | 0
CNC(=S)NNc1ncc(C(F)(F)F)cc1Cl | 0 | 0 | 0
O=C(NCCc1ccccc1)C1CCN(Cc2cc3ccccc3n2Cc2cccc(Cl)c2)CC1 | - | - | 0
COC(=O)c1c(NC(=O)/C(C#N)=C/c2ccc(OC)cc2)sc2c1C(C(=O)OC)CC2 (centres undefined) | - | - | 0
O=C(Cn1nnc(-c2ccncc2)n1)N(C1CCCCC1)C1CCCCC1 | + | 0 | 0
N#CCCS(=O)(=O)c1ccc(N)cc1 | 0 | - | 0
Cc1cc(C)c2c(c1)NC(=O)C21NNc2ccccc2O1 (centres undefined) | 0 | 0 | 0
COc1ccc(-c2cc(C(F)(F)F)nc(SCC(=O)N3CCc4ccccc43)n2)cc1OC | 0 | 0 | 0
CN(C1CCCCC1)S(=O)(=O)c1ccc(C(=O)Nc2ccc3c(c2)C(=O)NC3=O)cc1 | 0 | 0 | 0
c1ccc(-c2nnc(-c3cccnc3)nc2-c2ccccc2)cc1 | 0 | 0 | 0
COc1ccc2c(c1)c1nc(N(C)C)nc3c1n2CCN3C | 0 | 0 | 6.0
O=C(COC(=O)c1cccc(-n2cccc2)c1)NCc1ccccc1 | 0 | 0 | 0
CN(C)S(=O)(=O)c1ccc(NCC(=O)Nc2ccc(SC(F)F)cc2)cc1 | 0 | 0 | 0
Cc1ccc(CNC2=CC(=O)CC(C)(C)C2)cc1 | 0 | 0 | 0
O=S(=O)(c1ccc(Cc2ccc(S(=O)(=O)N3CCC4(CC3)OCCO4)cc2)cc1)N1CCC2(CC1)OCCO2 | 0 | 0 | 0
COc1cccc(OC)c1C(=O)Nc1nnc(CC(C)(C)C)s1 | 0 | - | 71
CCn1c(=O)c(=O)[nH]c2cc(C(=O)NCc3ccc4c(c3)OCO4)ccc21 | 0 | 0 | 0
CS(=O)(=O)NNc1nccc(-c2cccnc2)n1 | 0 | 87 | 0
COc1cc2c(cc1O)C(C)NCC2 (centres undefined) | 0 | 0 | 0
SMILES | Mtb MenB inh | Mtb MbtI inh | Polio RdRp inh
CCN1C(=O)C(=Cc2ccc(N(C)C)cc2)C(=O)N(CC)C1=S | 0 | 0 | 0
COC(=O)c1c(-c2cccs2)csc1NC(=O)COc1ccc(C(C)C)cc1 | - | - | 70
COc1ccccc1-n1c(Cc2ccc(Cl)cc2)n[nH]c1=S | 0 | - | 0
COC(=O)c1cccc(N2C(=O)C3C4C=CC(C)(O4)C3C2=O)c1 (centres undefined) | 0 | 98.8 | 0
CN1/C(=C/c2cccc[n+]2C)C=Cc2ccccc21 | 0 | 0 | 87
CCN(CC)CC(=O)N1CCCC1=O | 43 | 0 | 0
Cc1cccc(NC(=O)N2CCCC2C(=O)O)c1 (centres undefined) | 0 | 0 | 0
CC1=C/C(=C/N(C)c2ccccc2)C(=O)S1 | 0 | 0 | 0
CSc1c[nH]n(-c2ccccc2)c(=O)c1=O | 0 | 78 | 0
COc1ccc(OCC(NC(=O)Cn2nc(C)c3ccccc3c2=O)C(C)C)cc1 (centres undefined) | 0 | 0 | 0
CCCOC(=O)c1c(NC(=O)C(C)Sc2nc(-c3ccccc3)cc(C(F)(F)F)n2)sc(C(=O)N(C)C)c1C (centres undefined) | - | - | 0
CCCOc1ccccc1NC(=O)/C=C/C(N)=O | - | 100 | 0
Cc1nn(-c2ccccc2)c2c1C(c1ccc(-c3ccc(S(=O)(=O)N4CCOCC4)cc3)o1)C1=C(CC(C)(C)CC1=O)N2 (centres undefined) | 0 | 0 | 0
CCSC1=NCCN1C(=O)c1cccc(C(F)(F)F)c1 | 0 | 0 | 0
Cc1cc(C(=O)C(C)Sc2n[nH]c(N)n2)c(C)n1-c1ccccc1 (centres undefined) | 0 | 0 | 0
CCOC(=O)c1ccc(S(=O)(=O)N2CCN(Cn3cnc4ccccc43)CC2)cc1 | 0 | 0 | 0
O=C(CSC1=NCCS1)OCN1C(=O)c2ccccc2C1=O | 38 | 0 | 0
CC1CN(C(=O)NC23CC4CC(CC(C4)C2)C3)CC(C)O1 (centres undefined) | 0 | 0 | 0
Cn1c(=O)c2ccccc2n2c(COC(=O)C3(Cc4nc5ccccc5s4)CCCCC3)nnc12 | 0 | 0 | 0
O=C(O)c1cc(S(=O)(=O)NN(Cc2ccccc2)c2ccccc2)ccc1O | 0 | 0 | 0
COC(=O)c1c(-c2cccs2)csc1NC(=O)COc1c(C)ccc(C)c1C | - | - | 62
CCCC(=O)N(Cc1nc2ccccc2c(=O)[nH]1)C1CCCC1 | 0 | 0 | 0
Cc1ccc(Cc2cn3cc(-c4ccc(F)cc4)nc3s2)cc1 | - | - | 0
CCc1nc2ccc(NC(C)=O)cc2c(=O)n1Cc1ccccc1 | 0 | 0 | 0
COc1ccccc1-c1noc(-c2ccccc2C(=O)NCc2ccco2)n1 | 0 | 59.2 | 0
SMILES | Mtb MenB inh | Mtb MbtI inh | Polio RdRp inh
Cc1ccc(-c2nnc(SCCC(=O)N3CCOCC3)o2)cc1 | 28 | 0 | 0
CCCCCSc1ncnc2c1sc1nc(N3CCOCC3)c3c(c12)CCCC3 | - | - | 0
CCOC(=O)c1c(NC(=O)COc2ccc(C(C)(C)C)cc2)sc2c1CCCC2 | - | - | 0
OCC#CCSc1nc2ccccc2o1 | 39 | 0 | 0
O=C(c1cc(=O)[nH]c2ccccc12)N1CCCc2ccccc21 | 0 | 0 | -
CCc1c(C)sc(NC(=O)CCCC(=O)O)c1C(N)=O | 0 | - | 81.0
Nc1cc(-c2ccccc2)n(C(=O)Nc2ccc(Cl)cc2)n1 | 0 | 0 | 0
CC1SC(=S)NN1c1ccccc1 (centres undefined) | - | 88 | 0
CC12CC3CC(C)(C1)CC(CO)(C3)C2 | 0 | 0 | 0
Nc1nc(CNS(=O)(=O)c2cccc3nsnc23)nn1S(=O)(=O)c1cccc2nsnc12 | 0 | 0 | 0
CCC(C)(C)Nc1ncccc1C(=O)O | 0 | 0 | 0
CCC(=O)n1nc(-c2ccco2)nc1SC | 0 | 54 | 0
N#CC(C#N)=Cc1ccc(O)c(Cl)c1 | 0 | 61 | 0
COC(=O)c1c(NC(=O)C(C)Oc2ccc(Cl)cc2Cl)sc2c1CCCC2 (centres undefined) | - | - | 0
Cc1ccc(S(=O)(=O)N(C)C2CCCCC2)cc1C | 0 | 0 | 0
Cc1ccc(C2=NN=C(NC(=O)CSc3nnc(C)s3)SC2)cc1 | 0 | 83.5 | 0
Clc1ccc2nc(-c3ccccc3)c(NCc3ccco3)n2c1 | 0 | 0 | 0
CN1CCN(CC(=O)NCCc2ccc(F)cc2)CC1 | 0 | 0 | 0
O=C(O)c1[nH]c2ccccc2c1CNC1CCCC1 | 0 | 0 | 0
COc1cc(CNC(=O)Cn2c(=O)c3cccn3c3ccc(F)cc32)cc(OC)c1OC | 0 | 0 | 0
COC(=O)c1c(NC(=O)COc2ccc(C(C)C)cc2)sc2c1CCCC2 | - | - | 0
Cc1cc(C(=O)Nc2sc(C)c(C)c2C#N)cs1 | 0 | 0 | 0
Cc1cc(C)cc(NC(=O)c2sc3nc[nH]c(=O)c3c2C)c1 | - | - | 0
CC1CCC[S+](c2cc(O)ccc2O)C1 (centres undefined) | 0 | 101 | 0
CC1=CC(=O)C=C(C)C1=NS(=O)(=O)c1ccccc1 | 0 | 96 | 0
Cc1sc(NC(=O)C2CC2)c(C#N)c1C | 0 | 90 | 0
Nc1c(C(=O)Nc2ccccc2)nnn1Cc1ccccc1 | 0 | 0 | 0
c1nc2c3sc4nc(N5CCOCC5)c5c(c4c3ncn2n1)CCC5 | 28 | 0 | 0
CCCCNS(=O)(=O)c1ccc(N)cc1 | 0 | 0 | 0

High-throughput results deposited in PubChem by ICCB-Longwood Screening Facility, Harvard Medical School.
